# Laboratory results taken from PubChem BioAssay AID1159580 (chemical genetic matrix, 2015).
# Where “and” joins values, the source holds several entries; their conditions need not be identical. Identical values can stand only once. Among all 5,500 compounds or so, about 2,000 (36%) were called active. Inconclusive results (about 18%) are left out. No stated cut-off is given here; in the data, active means normalized growth mostly below about 0.91 (no sharp cut-off); inconclusive means no clear call, values can overlap the other calls; inactive means mostly above about 0.92. This is one part of the list.
# Experiment: chemical genetic growth profiling, strain panel (AID 1159580);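 further: tested at 20 µM; growth read once vehicle control cultures reached saturation at 30 °C; 1 = growth at the plate median or of vehicle wells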
# Conditions: S. cerevisiae deletion strains, growth OD
structure (smiles),measurement,setting,value
C#CCCCCCCCCCCCC(O)CC(O)CO (configuration not stated),normalized growth,"locus YAL013W, strain DEP1, stronger effect = lower value",1 (inactive)
same,normalized growth,"locus YAL021C, strain ccr4, stronger effect = lower value",0.979 (inactive)
same,normalized growth,"locus YAL026C, strain drs2, stronger effect = lower value",0.992 (inactive)
same,normalized growth,"locus YAL030W, strain snc1, stronger effect = lower value",0.99 (inactive)
same,normalized growth,"locus YBL061C, strain skt5, stronger effect = lower value",0.987 (inactive)
same,normalized growth,"locus YBR009C, strain hhf1, stronger effect = lower value",0.991 (inactive)
same,normalized growth,"locus YBR021W, strain FUR4, stronger effect = lower value",0.974 (inactive)
same,normalized growth,"locus YBR023C, strain chs3, stronger effect = lower value",0.983 (inactive)
same,normalized growth,"locus YBR171W, strain sec66, stronger effect = lower value",0.999 (inactive)
same,normalized growth,"locus YBR229C, strain ROT2, stronger effect = lower value",1 (inactive)
same,normalized growth,"locus YBR231C, strain swc5, stronger effect = lower value",0.993 (inactive)
same,normalized growth,"locus YBR279W, strain paf1, stronger effect = lower value",0.995 (inactive)
same,normalized growth,"locus YCL011C, strain gbp2, stronger effect = lower value",0.988 (inactive)
same,normalized growth,"locus YCL016C, strain dcc1, stronger effect = lower value",0.97 (inactive)
same,normalized growth,"locus YCL029C, strain bik1, stronger effect = lower value",1.01 (inactive)
same,normalized growth,"locus YCL061C, strain MRC1, stronger effect = lower value",0.979 (inactive)
same,normalized growth,"locus YCL069W, strain vba3, stronger effect = lower value",0.992 (inactive)
same,normalized growth,"locus YCR088W, strain abp1, stronger effect = lower value",0.985 (inactive)
same,normalized growth,"locus YDL005C, strain med2, stronger effect = lower value",0.974 (inactive)
same,normalized growth,"locus YDL035C, strain GPR1, stronger effect = lower value",0.984 (inactive)
same,normalized growth,"locus YDL040C, strain nat1, stronger effect = lower value",0.988 (inactive)
same,normalized growth,"locus YDL074C, strain BRE1, stronger effect = lower value",0.988 (inactive)
same,normalized growth,"locus YDL101C, strain DUN1, stronger effect = lower value",1.01 (inactive)
same,normalized growth,"locus YDL134C, strain PPH21, stronger effect = lower value",0.995 (inactive)
same,normalized growth,"locus YDL185W, strain tfp1, stronger effect = lower value",1.01 (inactive)
same,normalized growth,"locus YDL192W, strain arf1, stronger effect = lower value",1 (inactive)
same,normalized growth,"locus YDR001C, strain nth1, stronger effect = lower value",0.982 (inactive)
same,normalized growth,"locus YDR069C, strain doa4, stronger effect = lower value",0.994 (inactive)
same,normalized growth,"locus YDR101C, strain arx1, stronger effect = lower value",0.987 (inactive)
same,normalized growth,"locus YDR137W, strain rgp1, stronger effect = lower value",0.986 (inactive)
same,normalized growth,"locus YDR150W, strain NUM1, stronger effect = lower value",0.999 (inactive)
same,normalized growth,"locus YDR159W, strain sac3, stronger effect = lower value",1 (inactive)
same,normalized growth,"locus YDR162C, strain NBP2, stronger effect = lower value",1.03 (inactive)
same,normalized growth,"locus YDR195W, strain ref2",0.986 (inactive)
same,normalized growth,"locus YDR297W, strain sur2, stronger effect = lower value",0.988 (inactive)
same,normalized growth,"locus YDR318W, strain mcm21, stronger effect = lower value",1.01 (inactive)
same,normalized growth,"locus YDR334W, strain swr1, stronger effect = lower value",0.991 (inactive)
same,normalized growth,"locus YDR335W, strain msn5, stronger effect = lower value",0.988 (inactive)
same,normalized growth,"locus YDR388W, stronger effect = lower value",0.999 (inactive)
same,normalized growth,"locus YDR392W, strain spt3, stronger effect = lower value",0.877 (inactive)
same,normalized growth,"locus YDR502C, strain sam2, stronger effect = lower value",1 (inactive)
same,normalized growth,"locus YEL003W, strain gim4, stronger effect = lower value",0.98 (inactive)
same,normalized growth,"locus YEL037C, strain rad23, stronger effect = lower value",0.995 (inactive)
same,normalized growth,"locus YEL061C, strain CIN8 (second series), stronger effect = lower value",0.986 (inactive)
same,normalized growth,"locus YEL061C, strain CIN8, stronger effect = lower value",0.997 (inactive)
same,normalized growth,"locus YER015W, strain faa2, stronger effect = lower value",0.972 (inactive)
same,normalized growth,"locus YER016W, strain bim1, stronger effect = lower value",0.989 (inactive)
same,normalized growth,"locus YER110C, stronger effect = lower value",1 (inactive)
same,normalized growth,"locus YER111C, strain swi4, stronger effect = lower value",0.971 (inactive)
same,normalized growth,"locus YER155C, strain BEM2 (second series), stronger effect = lower value",0.953 (inactive)
same,normalized growth,"locus YER155C, strain BEM2, stronger effect = lower value",1.01 (inactive)
same,normalized growth,"locus YER167W, strain BCK2, stronger effect = lower value",0.998 (inactive)
same,normalized growth,"locus YFR010W, strain ubp6, stronger effect = lower value",0.993 (inactive)
same,normalized growth,"locus YGL078C, strain dbp3, stronger effect = lower value",1.02 (inactive)
same,normalized growth,"locus YGL086W, strain mad1, stronger effect = lower value",1.01 (inactive)
same,normalized growth,"locus YGL167C, strain pmr1, stronger effect = lower value",0.983 (inactive)
same,normalized growth,"locus YGL173C, strain kem1, stronger effect = lower value",0.983 (inactive)
same,normalized growth,"locus YGL227W, strain vid30, stronger effect = lower value",0.993 (inactive)
same,normalized growth,"locus YGL240W, strain doc1, stronger effect = lower value",1 (inactive)
same,normalized growth,"locus YGL248W, strain PDE1, stronger effect = lower value",0.997 (inactive)
same,normalized growth,"locus YGL253W, strain hxk2, stronger effect = lower value",0.991 (inactive)
same,normalized growth,"locus YGR078C, strain PAC10, stronger effect = lower value",0.981 (inactive)
same,normalized growth,"locus YGR135W, strain pre9, stronger effect = lower value",0.992 (inactive)
same,normalized growth,"locus YGR229C, strain SMI1, stronger effect = lower value",1.07 (inactive)
same,normalized growth,"locus YGR252W, strain gcn5, stronger effect = lower value",0.993 (inactive)
same,normalized growth,"locus YHR013C, strain ard1, stronger effect = lower value",0.939 (inactive)
same,normalized growth,"locus YHR027C, strain rpn1, stronger effect = lower value",0.984 (inactive)
same,normalized growth,"locus YHR030C, strain SLT2, stronger effect = lower value",0.999 (inactive) and 0.85 (active)
same,normalized growth,"locus YHR079C, strain IRE1 (second series), stronger effect = lower value",1 (inactive)
same,normalized growth,"locus YHR079C, strain IRE1, stronger effect = lower value",0.782 (active)
same,normalized growth,"locus YHR094C, strain hxt1, stronger effect = lower value",1.01 (inactive)
same,normalized growth,"locus YHR129C, strain ARP1, stronger effect = lower value",0.996 (inactive)
same,normalized growth,"locus YHR142W, strain chs7, stronger effect = lower value",0.96 (inactive)
same,normalized growth,"locus YHR200W, strain rpn10, stronger effect = lower value",1.01 (inactive)
same,normalized growth,"locus YIL066C, strain RNR3, stronger effect = lower value",0.983 (inactive)
same,normalized growth,"locus YIL073C, strain SPO22, stronger effect = lower value",1.03 (inactive)
same,normalized growth,"locus YIL125W, strain kgd1, stronger effect = lower value",1.03 (inactive)
same,normalized growth,"locus YIR030C, strain dcg1, stronger effect = lower value",1 (inactive)
same,normalized growth,"locus YJL092W, strain hpr5, stronger effect = lower value",0.98 (inactive)
same,normalized growth,"locus YJL095W, strain BCK1 (second series), stronger effect = lower value",0.985 (inactive)
same,normalized growth,"locus YJL095W, strain BCK1, stronger effect = lower value",1.03 (inactive) and 0.819 (active)
same,normalized growth,"locus YJL115W, strain asf1, stronger effect = lower value",0.968 (inactive)
same,normalized growth,"locus YJL129C, strain trk1, stronger effect = lower value",0.963 (inactive)
same,normalized growth,"locus YJL134W, strain LCB3, stronger effect = lower value",1.03 (inactive)
same,normalized growth,"locus YJL154C, strain vps35, stronger effect = lower value",0.976 (inactive)
same,normalized growth,"locus YJL164C, strain tpk1, stronger effect = lower value",0.982 (inactive)
same,normalized growth,"locus YJL166W, strain qcr8, stronger effect = lower value",0.98 (inactive)
same,normalized growth,"locus YJL168C, strain set2, stronger effect = lower value",1.01 (inactive)
same,normalized growth,"locus YJL187C, strain SWE1 (second series), stronger effect = lower value",0.992 (inactive)
same,normalized growth,"locus YJL187C, strain SWE1, stronger effect = lower value",0.979 (inactive)
same,normalized growth,"locus YJR043C, strain POL32, stronger effect = lower value",0.989 (inactive)
same,normalized growth,"locus YJR066W, strain TOR1, stronger effect = lower value",0.835 (inactive)
